# Experimental data from PubChem BioAssay (NCI).
# About 79,000 compounds went through this panel and 15% of them were active in at least one assay; those are over-represented in the sample as a whole. Unmarked numbers belong to inactive results. The source made the active and inactive calls. Rule as the data show it: active = growth inhibition above about 70%; inactive = the rest.
# What was measured:
# [1] = NCI Yeast Anticancer Drug Screen. Data for the rad52 strain (AID 147);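 also: 0% = growth of vehicle-treated control cultures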; settings: S. cerevisiae rad52 mutant growth inhibition, stronger effect = higher value
# Outline: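 Vehicle-treated cultures served as the reference for growth inhibition of compound-exposed yeast bearing a DNA repair mutation.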
# [2] = NCI Yeast Anticancer Drug Screen. Data for the wt1 strain (AID 149);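 also: 0% = growth of vehicle-treated wt1 cultures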; settings: S. cerevisiae wt1 strain (SPY 50644) growth inhibition, stronger effect = higher value
# Outline: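 Measured: growth of wt1 yeast under compound versus vehicle treatment, reported as inhibition.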
# [3] = NCI Yeast Anticancer Drug Screen. Data for the rad50EPP+ strain (AID 151);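 also: 0% = growth of vehicle-treated control cultures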; settings: S. cerevisiae rad50 mutant strain, stronger effect = higher value
# Outline: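 In this screen, rad50EPP+ yeast were exposed to compounds. Growth inhibition was scored against vehicle-treated controls.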
# [4] = NCI Yeast Anticancer Drug Screen. Data for the mgt1 strain (AID 153); settings: S. cerevisiae mgt1 mutant growth inhibition, stronger effect = higher value
# Outline: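 mgt1 strain exposed; growth vs vehicle control recorded as inhibition.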
# [5] = NCI Yeast Anticancer Drug Screen. Data for the rad50 strain (AID 155);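 also: 0% = growth of vehicle-only cultures of the same strain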; settings: S. cerevisiae rad50 strain growth inhibition, stronger effect = higher value
# Outline: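 Growth of the mutant yeast was measured after compound exposure and referenced to vehicle-treated cultures.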
# [6] = NCI Yeast Anticancer Drug Screen. Data for the mec2-1 strain (AID 157); settings: S. cerevisiae mec2-1 strain, stronger effect = higher value
# Outline: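 Vehicle-treated cultures served as reference for growth inhibition of compound-exposed mec2-1 yeast.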
# [7] = NCI Yeast Anticancer Drug Screen. Data for the rad14 strain (AID 159);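 also: 0% = growth of vehicle-treated control cultures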; settings: S. cerevisiae rad14 strain growth inhibition, stronger effect = higher value
# Outline: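 Here, inhibition of yeast growth was measured after compound exposure, using a strain with a genetic defect in DNA damage repair and vehicle-treated cultures as the reference.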
# [8] = NCI Yeast Anticancer Drug Screen. Data for the sgs1 mgt1 strain (AID 161);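 also: 0% = growth of cultures given vehicle only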; settings: S. cerevisiae sgs1 mgt1 strain, stronger effect = higher value
# Outline: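 Genetically altered yeast, compound exposure, growth inhibition relative to vehicle.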
# [9] = NCI Yeast Anticancer Drug Screen. Data for the CLN2oe strain (AID 163);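 also: 0% = growth of vehicle-only control cultures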; settings: S. cerevisiae CLN2oe strain, stronger effect = higher value
# Outline: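 Inhibition relative to vehicle-treated yeast is reported. Cells: strain with genetic alteration in cell-cycle control, grown with compound.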
# [10] = NCI Yeast Anticancer Drug Screen. Data for the cln2 rad14 strain (AID 165);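 also: 0% = growth equal to vehicle treated cultures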; settings: S. cerevisiae cln2 rad14 strain, stronger effect = higher value
# Outline: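 Each compound was tested on cln2 rad14 yeast. Inhibition of growth was calculated against vehicle-exposed controls.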
# [11] = NCI Yeast Anticancer Drug Screen. Data for the bub3 strain (AID 167); settings: S. cerevisiae bub3 mutant strain, stronger effect = higher value
# Outline: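 Whole-cell yeast assay. The mutant strain was incubated with compounds, and growth inhibition was determined by comparison with vehicle-treated cells.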
# [12] = NCI Yeast Anticancer Drug Screen. Data for the wt2 strain (AID 169);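 also: 0% = growth of vehicle-treated yeast cultures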; settings: S. cerevisiae wt2 strain growth inhibition, stronger effect = higher value
# Outline: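 Inhibition of yeast growth was determined after compound treatment, normalised to controls receiving only vehicle.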
# [13] = NCI Yeast Anticancer Drug Screen. Data for the mlh1 strain (AID 171);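 also: 0% = growth of vehicle-treated control cultures of the same strain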; settings: S. cerevisiae mlh1 strain growth inhibition, stronger effect = higher value
# Outline: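 Vehicle-normalised growth inhibition of a repair- or checkpoint-altered yeast strain following compound treatment.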
# [14] = NCI Yeast Anticancer Drug Screen. Data for the sgs1 strain (AID 173);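 also: 0% = growth of vehicle-only control cultures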; settings: S. cerevisiae sgs1 mutant, stronger effect = higher value
# Outline: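 Screen format: yeast with repair or checkpoint alterations, compound exposure, growth read relative to vehicle.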
# [15] = NCI Yeast Anticancer Drug Screen. Data for the mlh1 rad18 strain (AID 175); settings: S. cerevisiae mlh1 rad18 strain growth inhibition, stronger effect = higher value
# Outline: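 Vehicle-treated cultures served as the reference for growth inhibition in a yeast strain carrying DNA damage repair alterations exposed to each compound.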
# [16] = NCI Yeast Anticancer Drug Screen. Data for the rad18 strain (AID 177); settings: S. cerevisiae rad18 mutant growth inhibition, stronger effect = higher value
# Outline: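 Test articles were incubated with altered yeast defective in DNA damage repair. Results are given as inhibition of growth versus vehicle.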
# [17] = at 5.0 µM (retest, dose inferred, filed as 0.5)
# [18] = at 50.0 µM (retest, dose inferred, filed as 5.0)
structure (smiles),measurement,setting,value
CCS(=O)(=O)Nc1ccc(Nc2c3ccccc3nc3ccccc23)c(OC)c1,growth inhibition,[1]; at 1.2 µM,62%
same,growth inhibition,[1]; at 3.7 µM,82% (active)
same,growth inhibition,[1]; at 11.0 µM,88% (active)
same,growth inhibition,[1]; at 33.0 µM,90% (active)
same,growth inhibition,[1]; at 100.0 µM,93% (active)
same,growth inhibition,[2]; at 1.2 µM,-36%
same,growth inhibition,[2]; at 3.7 µM,-42%
same,growth inhibition,[2]; at 11.0 µM,-38%
same,growth inhibition,[2]; at 33.0 µM,-4%
same,growth inhibition,[2]; at 100.0 µM,62%
same,growth inhibition,[3]; at 1.2 µM,-1%
same,growth inhibition,[3]; at 3.7 µM,17%
same,growth inhibition,[3]; at 11.0 µM,48%
same,growth inhibition,[3]; at 33.0 µM,77% (active)
same,growth inhibition,[3]; at 100.0 µM,84% (active)
same,growth inhibition,[4]; at 1.2 µM,-28%
same,growth inhibition,[4]; at 3.7 µM,-35%
same,growth inhibition,[4]; at 11.0 µM,-28%
same,growth inhibition,[4]; at 33.0 µM,3%
same,growth inhibition,[4]; at 100.0 µM,64%
same,growth inhibition,[5]; at 1.2 µM,51%
same,growth inhibition,[5]; at 3.7 µM,79% (active)
same,growth inhibition,[5]; [17],86% (active)
same,growth inhibition,[5]; at 11.0 µM,86% (active)
same,growth inhibition,[5]; at 33.0 µM,91% (active)
same,growth inhibition,[5]; [18],99% (active)
same,growth inhibition,[5]; at 50.0 µM,24.7%
same,growth inhibition,[5]; at 100.0 µM,92% (active)
same,growth inhibition,[6]; at 1.2 µM,-42%
same,growth inhibition,[6]; at 3.7 µM,-32%
same,growth inhibition,[6]; [17],12%
same,growth inhibition,[6]; at 11.0 µM,7%
same,growth inhibition,[6]; at 33.0 µM,69%
same,growth inhibition,[6]; [18],96% (active)
same,growth inhibition,[6]; at 50.0 µM,11.8%
same,growth inhibition,[6]; at 100.0 µM,89% (active)
same,growth inhibition,[7]; at 1.2 µM,-40%
same,growth inhibition,[7]; at 3.7 µM,-36%
same,growth inhibition,[7]; at 11.0 µM,-26%
same,growth inhibition,[7]; at 33.0 µM,5%
same,growth inhibition,[7]; at 100.0 µM,74% (active)
same,growth inhibition,[8]; [17],49%
same,growth inhibition,[8]; [18],98% (active)
same,growth inhibition,[8]; at 50.0 µM,80.8% (active)
same,growth inhibition,[9]; at 1.2 µM,-8%
same,growth inhibition,[9]; at 3.7 µM,-35%
same,growth inhibition,[9]; at 11.0 µM,-2%
same,growth inhibition,[9]; at 33.0 µM,29%
same,growth inhibition,[9]; at 100.0 µM,59%
same,growth inhibition,[10]; [17],43%
same,growth inhibition,[10]; [18],84% (active)
same,growth inhibition,[10]; at 50.0 µM,53.4%
same,growth inhibition,[11]; at 1.2 µM,-50%
same,growth inhibition,[11]; at 3.7 µM,-32%
same,growth inhibition,[11]; [17],42%
same,growth inhibition,[11]; at 11.0 µM,-36%
same,growth inhibition,[11]; at 33.0 µM,3%
same,growth inhibition,[11]; [18],65%
same,growth inhibition,[11]; at 50.0 µM,50.5%
same,growth inhibition,[11]; at 100.0 µM,67%
same,growth inhibition,[12]; at 1.2 µM,-47%
same,growth inhibition,[12]; at 3.7 µM,-47%
same,growth inhibition,[12]; at 11.0 µM,-42%
same,growth inhibition,[12]; at 33.0 µM,-1%
same,growth inhibition,[12]; at 100.0 µM,56%
same,growth inhibition,[13]; at 1.2 µM,-57%
same,growth inhibition,[13]; at 3.7 µM,-33%
same,growth inhibition,[13]; at 11.0 µM,-24%
same,growth inhibition,[13]; at 33.0 µM,17%
same,growth inhibition,[13]; at 100.0 µM,74% (active)
same,growth inhibition,[14]; at 1.2 µM,-14%
same,growth inhibition,[14]; at 3.7 µM,-11%
same,growth inhibition,[14]; at 11.0 µM,-7%
same,growth inhibition,[14]; at 33.0 µM,36%
same,growth inhibition,[14]; at 100.0 µM,76% (active)
same,growth inhibition,[15]; [17],77% (active)
same,growth inhibition,[15]; [18],97% (active)
same,growth inhibition,[15]; at 50.0 µM,36%
same,growth inhibition,[16]; at 1.2 µM,-21%
same,growth inhibition,[16]; at 3.7 µM,-12%
same,growth inhibition,[16]; at 11.0 µM,-18%
same,growth inhibition,[16]; at 33.0 µM,23%
same,growth inhibition,[16]; at 100.0 µM,74% (active)
S=C1N(c2ccc(Cl)cc2)C2=C(N=Nc3ccccc3)C(=Nc3ccccc3S2)N1c1ccccn1,growth inhibition,[1]; at 1.2 µM,8%
same,growth inhibition,[1]; at 3.7 µM,16%
same,growth inhibition,[1]; at 11.0 µM,51%
same,growth inhibition,[1]; at 33.0 µM,98% (active)
same,growth inhibition,[1]; at 100.0 µM,99% (active)
same,growth inhibition,[2]; at 1.2 µM,-3%
same,growth inhibition,[2]; at 3.7 µM,-3%
same,growth inhibition,[2]; at 11.0 µM,3%
same,growth inhibition,[2]; at 33.0 µM,29%
same,growth inhibition,[2]; at 100.0 µM,85% (active)
same,growth inhibition,[3]; at 1.2 µM,-11%
same,growth inhibition,[3]; at 3.7 µM,3%
same,growth inhibition,[3]; at 11.0 µM,61%
same,growth inhibition,[3]; at 33.0 µM,94% (active)
same,growth inhibition,[3]; at 100.0 µM,97% (active)
same,growth inhibition,[4]; at 1.2 µM,13%
same,growth inhibition,[4]; at 3.7 µM,15%
same,growth inhibition,[4]; at 11.0 µM,66%
same,growth inhibition,[4]; at 33.0 µM,99% (active)
same,growth inhibition,[4]; at 100.0 µM,99% (active)
same,growth inhibition,[5]; at 1.2 µM,6%
same,growth inhibition,[5]; at 3.7 µM,12%
same,growth inhibition,[5]; [17],41%
same,growth inhibition,[5]; at 11.0 µM,42%
same,growth inhibition,[5]; at 33.0 µM,95% (active)
same,growth inhibition,[5]; [18],99% (active)
same,growth inhibition,[5]; at 50.0 µM,98.5% (active)
same,growth inhibition,[5]; at 100.0 µM,99% (active)
same,growth inhibition,[6]; at 1.2 µM,20%
same,growth inhibition,[6]; at 3.7 µM,23%
